Inconclusive results are not listed. Active and inactive are the calls of the source. Unless noted, calls follow the shape of the dose curve; as a rule, active = well fitted curve in the direction sought with a large enough effect in the repeat runs; inconclusive = weak or mixed curves; inactive = no such curve, though single readings can be large; an effect the other way counts as inactive or inconclusive.
How the values were obtained:
[1] = biological target: Acetylcholinesterase (Homo sapiens) (UniProt P22303); assay: Acetylcholinesterase (AChE) small molecule antagonists: enzyme-based qHTS assay (AID 1347397; calls by dose curve; also: nearly all actives have a fitted effect of over 55% in size; also: potency is read from the fitted curve at half-maximal effect); details: Potency: AChE enzyme activity inhibition; outcome: AChE enzyme activity inhibition; series mostly up to 115 µM
In short: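 Enzyme inhibition was scored from DTNB-detected thiocholine formed by recombinant human AChE acting on acetylthiocholine. The 30 min compound preincubation and 10 min substrate reaction were both run at room temperature, with DMSO as vehicle control.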

[2] = biological target: Acetylcholinesterase (Homo sapiens) (UniProt P22303); assay: Acetylcholinesterase (AChE) small molecule antagonists: fluorescence cell-based qHTS assay (AID 1347398; calls by dose curve; also: nearly all actives have a fitted effect of over 50% in size; also: potency is read from the fitted curve at half-maximal effect); details: SH-SY5Y cells; Potency: AChE activity; outcome: AChE activity; series mostly up to 115 µM
In short: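 Endogenous acetylcholinesterase of SH-SY5Y neuroblastoma cells is measured in situ. After overnight attachment and 30 min compound exposure, cells receive acetylthiocholine and Thiolite Green; fluorescence is read after 40 min at room temperature.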

[3] = biological target: Acetylcholinesterase (Homo sapiens) (UniProt P22303); assay: Acetylcholinesterase (AChE) small molecule antagonists: enzyme-based qHTS assay with human liver microsomes (AID 1347399; calls by dose curve; also: nearly all actives have a fitted effect of over 60% in size; also: potency is read from the fitted curve at half-maximal effect); details: Potency: qHTS inhibition; outcome: qHTS inhibition; series mostly up to 115 µM
In short: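 Recombinant human AChE (50 mU/mL in the enzyme mix) and human liver microsomes (0.25 mg/mL final) were preincubated with compound and NADPH (0.25 mg/mL final) for 30 min at 37 C. Acetylthiocholine/DTNB was then added; thiocholine was read colorimetrically after 10 min at room temperature.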

[4] = biological target: Cytochrome P450 2C19 (Homo sapiens) (UniProt P33261); assay: Cytochrome P450 Family 2 Subfamily C Member 19 (CYP2C19) small molecule antagonists: luciferase reporter qHTS assay (AID 1671197); details: P450-Glo CYP2C19 enzyme, luciferin luminescence, 1 h; series mostly up to 115 µM; also: nearly all actives have a fitted effect of over 65% in size; also: potency is read from the fitted curve at half-maximal effect
In short: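 Luminescent readout of CYP2C19 activity: luciferin product detected 20 min after adding detection reagent. Before that, compound and enzyme-substrate mix preincubated 10 min at room temperature; NADPH-regenerating system started a 1 h, 37C reaction. Ketoconazole as positive control.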

[5] = biological target: Cytochrome P450 2C9 (Homo sapiens) (UniProt P11712); assay: Cytochrome P450 Family 2 Subfamily C Member 9 (CYP2C9) small molecule antagonists: luciferase reporter qHTS assay (AID 1671198); details: P450-Glo CYP2C9 enzyme assay, luciferin luminescence; series mostly up to 115 µM; also: nearly all actives have a fitted effect of over 50% in size; also: potency is read from the fitted curve at half-maximal effect
In short: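 P450-Glo proluciferin substrate with CYP2C9 enzyme; 10 min RT preincubation, then NADPH regeneration 1 h at 37C; luciferin detection reagent 20 min RT, luminescence in relative luminescence units.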

[6] = biological target: Cytochrome P450 1A2 (Homo sapiens) (UniProt P05177); assay: Cytochrome P450 Family 1 Subfamily A Member 2 (CYP1A2) small molecule antagonists: luciferase reporter qHTS assay (AID 1671199); details: P450-Glo CYP1A2 enzyme, luciferin luminescence, 1 h; series mostly up to 115 µM; also: nearly all actives have a fitted effect of over 50% in size; also: potency is read from the fitted curve at half-maximal effect
In short: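 Inhibition of CYP1A2 conversion of proluciferin to luciferin, detected by luminescence. Reaction run 1 h at room temperature with NADPH regeneration after brief compound preincubation.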

[7] = biological target: Voltage-gated inwardly rectifying potassium channel KCNH2 (Homo sapiens) (UniProt Q12809); assay: Human Ether-a-go-go-Related Gene (hERG) channel small molecule antagonists: fluorescence cell-based qHTS assay (AID 1671200); details: hERG-U2OS cells, FluxOR thallium flux fluorescence; series mostly up to 76.8 µM;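 also: hERG-expressing U2OS cells given a thallium stimulus after FluxOR II dye loading; nearly all actives have a fitted effect of over 50% in size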
In short: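 In this thallium-flux screen, overnight-cultured U2OS cells bearing the channel are dye-loaded in darkness for an hour, rested 10 min at room temperature, and then monitored kinetically at 480/540 nm for two minutes post-stimulus.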

[8] = biological target: Cytochrome P450 3A4 (Homo sapiens) (UniProt P08684); assay: Cytochrome P450 Family 3 Subfamily A Member 4 (CYP3A4) small molecule antagonists: luciferase reporter qHTS assay (AID 1671201); details: P450-Glo CYP3A4 enzyme, luciferin luminescence, 1 h; series mostly up to 115 µM; also: nearly all actives have a fitted effect of over 50% in size; also: potency is read from the fitted curve at half-maximal effect
In short: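 CYP3A4 activity was followed with a P450-Glo proluciferin substrate. Test compounds in DMSO were preincubated 10 min; NADPH regeneration then ran 1 h, and light output was read 20 min after detection reagent.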

[9] = biological target: Cytochrome P450 2D6 (Homo sapiens) (UniProt P10635); assay: Cytochrome P450 Family 2 Subfamily D Member 6 (CYP2D6) small molecule antagonists: luciferase reporter qHTS assay (AID 1671196); details: P450-Glo CYP2D6 enzyme assay, luciferin luminescence, 1 h; series mostly up to 115 µM; also: nearly all actives have a fitted effect of over 50% in size
In short: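 P450-Glo format: CYP2D6 converts a proluciferin substrate to luciferin in an NADPH-driven reaction lasting 1 h at room temperature. Light output, proportional to CYP2D6 activity, reflects interference by test chemicals.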

Measured: Potency

Sequence of Cytochrome P450 1A2 (Homo sapiens) (P05177 whole entry, looked up): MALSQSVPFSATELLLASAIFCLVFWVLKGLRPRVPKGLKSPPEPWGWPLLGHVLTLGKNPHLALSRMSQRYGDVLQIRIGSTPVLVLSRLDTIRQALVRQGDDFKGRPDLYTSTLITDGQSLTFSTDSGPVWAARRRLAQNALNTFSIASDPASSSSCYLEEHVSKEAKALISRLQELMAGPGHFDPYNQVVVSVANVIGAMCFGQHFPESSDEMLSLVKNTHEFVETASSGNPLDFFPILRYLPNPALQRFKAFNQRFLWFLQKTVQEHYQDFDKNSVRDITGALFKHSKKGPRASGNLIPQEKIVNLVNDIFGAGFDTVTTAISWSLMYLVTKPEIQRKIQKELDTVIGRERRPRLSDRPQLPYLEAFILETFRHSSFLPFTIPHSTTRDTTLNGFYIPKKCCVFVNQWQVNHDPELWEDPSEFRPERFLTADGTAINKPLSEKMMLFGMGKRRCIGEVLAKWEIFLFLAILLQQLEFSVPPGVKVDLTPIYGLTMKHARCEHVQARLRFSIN
Sequence of Cytochrome P450 2D6 (Homo sapiens) (P10635 whole entry, looked up): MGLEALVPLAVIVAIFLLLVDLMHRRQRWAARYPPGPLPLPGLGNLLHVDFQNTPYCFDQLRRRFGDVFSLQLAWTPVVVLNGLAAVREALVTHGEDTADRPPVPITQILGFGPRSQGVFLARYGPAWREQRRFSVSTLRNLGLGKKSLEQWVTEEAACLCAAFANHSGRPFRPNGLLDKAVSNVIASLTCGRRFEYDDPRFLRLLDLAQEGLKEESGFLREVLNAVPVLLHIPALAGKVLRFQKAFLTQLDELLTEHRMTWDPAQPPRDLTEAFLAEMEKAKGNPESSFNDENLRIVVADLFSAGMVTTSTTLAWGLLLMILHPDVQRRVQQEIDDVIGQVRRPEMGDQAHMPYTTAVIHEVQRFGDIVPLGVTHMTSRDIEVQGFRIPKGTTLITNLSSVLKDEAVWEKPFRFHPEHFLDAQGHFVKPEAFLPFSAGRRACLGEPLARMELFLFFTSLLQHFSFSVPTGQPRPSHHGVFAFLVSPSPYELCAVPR
Sequence of Acetylcholinesterase (Homo sapiens) (P22303 whole entry, looked up): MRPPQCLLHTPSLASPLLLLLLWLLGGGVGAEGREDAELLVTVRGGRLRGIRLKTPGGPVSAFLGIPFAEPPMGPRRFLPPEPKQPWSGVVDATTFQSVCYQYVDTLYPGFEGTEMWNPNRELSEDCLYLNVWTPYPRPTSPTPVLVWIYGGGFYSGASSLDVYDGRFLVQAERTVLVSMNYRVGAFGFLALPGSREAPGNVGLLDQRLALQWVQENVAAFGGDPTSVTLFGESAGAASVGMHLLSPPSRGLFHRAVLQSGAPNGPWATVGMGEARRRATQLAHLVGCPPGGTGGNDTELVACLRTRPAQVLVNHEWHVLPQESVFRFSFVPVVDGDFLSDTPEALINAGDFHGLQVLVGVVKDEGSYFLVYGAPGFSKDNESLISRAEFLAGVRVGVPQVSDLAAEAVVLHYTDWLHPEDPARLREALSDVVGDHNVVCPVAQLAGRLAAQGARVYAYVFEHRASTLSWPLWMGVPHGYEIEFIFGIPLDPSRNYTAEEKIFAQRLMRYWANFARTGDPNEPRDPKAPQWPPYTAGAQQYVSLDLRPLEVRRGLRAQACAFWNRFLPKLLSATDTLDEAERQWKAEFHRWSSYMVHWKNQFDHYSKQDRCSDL
Sequence of Cytochrome P450 3A4 (Homo sapiens) (P08684 whole entry, looked up): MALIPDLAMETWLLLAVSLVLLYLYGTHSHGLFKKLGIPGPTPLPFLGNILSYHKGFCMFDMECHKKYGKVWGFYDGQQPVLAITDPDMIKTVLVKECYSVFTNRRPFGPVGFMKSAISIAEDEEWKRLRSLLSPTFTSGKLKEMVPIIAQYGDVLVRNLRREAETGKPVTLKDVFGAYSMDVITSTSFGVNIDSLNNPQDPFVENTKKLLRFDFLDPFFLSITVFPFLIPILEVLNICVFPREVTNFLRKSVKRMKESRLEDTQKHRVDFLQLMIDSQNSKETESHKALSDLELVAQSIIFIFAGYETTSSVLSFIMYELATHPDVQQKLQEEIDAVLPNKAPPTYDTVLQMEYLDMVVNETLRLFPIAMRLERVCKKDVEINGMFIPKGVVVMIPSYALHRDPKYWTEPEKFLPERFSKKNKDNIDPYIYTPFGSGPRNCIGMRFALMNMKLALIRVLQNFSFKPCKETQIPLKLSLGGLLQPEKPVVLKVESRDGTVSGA
Sequence of Cytochrome P450 2C9 (Homo sapiens) (P11712 whole entry, looked up): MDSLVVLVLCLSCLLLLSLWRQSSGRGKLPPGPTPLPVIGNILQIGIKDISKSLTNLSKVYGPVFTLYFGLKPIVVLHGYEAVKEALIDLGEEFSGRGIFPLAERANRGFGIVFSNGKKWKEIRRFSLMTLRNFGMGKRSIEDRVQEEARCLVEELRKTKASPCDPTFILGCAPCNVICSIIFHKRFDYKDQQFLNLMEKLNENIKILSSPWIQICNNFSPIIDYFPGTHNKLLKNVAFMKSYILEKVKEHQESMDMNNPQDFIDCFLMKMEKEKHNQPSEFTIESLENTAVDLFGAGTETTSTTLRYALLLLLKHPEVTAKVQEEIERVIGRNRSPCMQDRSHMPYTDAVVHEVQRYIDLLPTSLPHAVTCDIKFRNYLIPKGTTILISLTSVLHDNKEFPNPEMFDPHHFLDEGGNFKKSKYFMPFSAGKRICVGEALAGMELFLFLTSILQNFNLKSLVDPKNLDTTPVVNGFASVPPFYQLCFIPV
Sequence of Cytochrome P450 2C19 (Homo sapiens) (P33261 whole entry, looked up): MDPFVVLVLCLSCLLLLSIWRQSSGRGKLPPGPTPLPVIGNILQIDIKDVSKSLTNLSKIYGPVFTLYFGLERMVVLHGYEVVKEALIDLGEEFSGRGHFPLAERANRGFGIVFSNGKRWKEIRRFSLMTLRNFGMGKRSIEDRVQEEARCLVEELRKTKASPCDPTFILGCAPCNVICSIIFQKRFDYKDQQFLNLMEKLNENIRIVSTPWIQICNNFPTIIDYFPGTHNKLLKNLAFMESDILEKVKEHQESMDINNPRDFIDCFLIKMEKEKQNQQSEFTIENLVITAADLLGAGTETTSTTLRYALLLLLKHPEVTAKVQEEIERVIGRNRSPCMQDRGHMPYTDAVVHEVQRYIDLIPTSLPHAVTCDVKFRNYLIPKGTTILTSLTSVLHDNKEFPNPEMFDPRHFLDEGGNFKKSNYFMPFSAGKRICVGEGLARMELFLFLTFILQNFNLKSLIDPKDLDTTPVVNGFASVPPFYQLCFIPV
Sequence of Voltage-gated inwardly rectifying potassium channel KCNH2 (Homo sapiens) (Q12809 whole entry, looked up): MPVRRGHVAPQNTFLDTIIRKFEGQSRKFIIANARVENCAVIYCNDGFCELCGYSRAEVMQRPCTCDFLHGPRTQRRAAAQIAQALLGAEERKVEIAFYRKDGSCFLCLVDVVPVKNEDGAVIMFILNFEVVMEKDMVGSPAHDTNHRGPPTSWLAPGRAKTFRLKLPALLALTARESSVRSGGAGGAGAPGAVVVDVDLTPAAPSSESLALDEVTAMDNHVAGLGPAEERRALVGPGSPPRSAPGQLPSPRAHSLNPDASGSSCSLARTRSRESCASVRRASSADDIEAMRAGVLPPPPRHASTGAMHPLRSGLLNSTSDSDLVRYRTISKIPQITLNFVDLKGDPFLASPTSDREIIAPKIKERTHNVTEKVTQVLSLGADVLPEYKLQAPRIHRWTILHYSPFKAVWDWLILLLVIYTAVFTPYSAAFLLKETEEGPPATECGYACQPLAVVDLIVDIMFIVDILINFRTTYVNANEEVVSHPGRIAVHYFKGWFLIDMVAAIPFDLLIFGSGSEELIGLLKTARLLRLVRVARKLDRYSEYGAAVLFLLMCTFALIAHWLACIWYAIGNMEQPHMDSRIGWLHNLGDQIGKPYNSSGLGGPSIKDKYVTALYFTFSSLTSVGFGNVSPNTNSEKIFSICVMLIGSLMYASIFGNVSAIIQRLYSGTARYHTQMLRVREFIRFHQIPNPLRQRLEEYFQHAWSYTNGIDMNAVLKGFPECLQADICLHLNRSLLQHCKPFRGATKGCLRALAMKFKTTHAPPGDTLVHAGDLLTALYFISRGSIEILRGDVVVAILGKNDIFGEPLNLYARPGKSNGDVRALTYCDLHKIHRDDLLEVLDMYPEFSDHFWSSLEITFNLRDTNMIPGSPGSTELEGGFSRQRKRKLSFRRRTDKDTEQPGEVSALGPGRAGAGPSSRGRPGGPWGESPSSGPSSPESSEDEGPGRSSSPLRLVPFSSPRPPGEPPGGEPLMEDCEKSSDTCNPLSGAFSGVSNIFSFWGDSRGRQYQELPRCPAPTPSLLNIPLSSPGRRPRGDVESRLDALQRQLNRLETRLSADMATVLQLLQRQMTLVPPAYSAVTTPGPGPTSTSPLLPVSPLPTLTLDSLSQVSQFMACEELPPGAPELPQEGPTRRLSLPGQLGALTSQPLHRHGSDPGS

CC(C)(C)C(=O)Cl
not listed: [9]
inactive: all other assays above

CC(=NC#N)N(C)Cc1ccc(Cl)nc1
not listed: [4] | [5]
inactive: all other assays above

O=C(Cl)c1ccccc1
not listed: [4] | [5]
inactive: all other assays above

COP(=O)(O)OC
active: [4] 18.5 µM | [6] 32.8 µM
not listed: [9]
inactive: all other assays above

CCCC[N+](=O)[O-]
not listed: [9]
inactive: all other assays above

CNC(=O)Oc1cc(C)c(N(C)C)c(C)c1
active: [1] 2.25 µM | [2] 0.797 µM | [3] 12.6 µM | [4] 79.7 µM | [6] 10 µM
inactive: [5] | [7] | [8]

CCSC(=O)Cl
not listed: [9]
inactive: all other assays above

CCC(=O)c1ccc(Cl)cc1
not listed: [9]
inactive: all other assays above

COc1cc(CC(C)N)cc(OC)c1OC (stereo not given)
active: [6] 43.2 µM
not listed: [9]
inactive: all other assays above

O=C(Cl)/C=C/C(=O)Cl
not listed: [4] | [5]
inactive: all other assays above

C=CCc1cc(OC)c2c(c1)OCO2
active: [4] 59 µM | [5] 37.2 µM | [6] 1.87 µM | [8] 4.69 µM
inactive: [1] | [2] | [3] | [7]

— PubChem BioAssay (Tox21)
